Reference: the supplement of paper PMC11732987, “Enantioselective OTUD7B fragment discovery through chemoproteomics screening and high-throughput optimisation” (Communications Chemistry, 2025)
Values without a mark were called inactive.

Experiments:
Test in all cases: log2 ratio of Biotin-Ahx-Ub-VS probe labelling (fragment/DMSO); higher = less target engagement (more negative = stronger competition), active = hit call of the paper (q ≤ 0.05, log2 ratio ≤ -1)
Details in all cases: compound concentration: 200 uM; treatment time: 3 h
ALG13 = target: T1, ALG13 (UniProt Q9NP73)
T1 sequence (whole entry): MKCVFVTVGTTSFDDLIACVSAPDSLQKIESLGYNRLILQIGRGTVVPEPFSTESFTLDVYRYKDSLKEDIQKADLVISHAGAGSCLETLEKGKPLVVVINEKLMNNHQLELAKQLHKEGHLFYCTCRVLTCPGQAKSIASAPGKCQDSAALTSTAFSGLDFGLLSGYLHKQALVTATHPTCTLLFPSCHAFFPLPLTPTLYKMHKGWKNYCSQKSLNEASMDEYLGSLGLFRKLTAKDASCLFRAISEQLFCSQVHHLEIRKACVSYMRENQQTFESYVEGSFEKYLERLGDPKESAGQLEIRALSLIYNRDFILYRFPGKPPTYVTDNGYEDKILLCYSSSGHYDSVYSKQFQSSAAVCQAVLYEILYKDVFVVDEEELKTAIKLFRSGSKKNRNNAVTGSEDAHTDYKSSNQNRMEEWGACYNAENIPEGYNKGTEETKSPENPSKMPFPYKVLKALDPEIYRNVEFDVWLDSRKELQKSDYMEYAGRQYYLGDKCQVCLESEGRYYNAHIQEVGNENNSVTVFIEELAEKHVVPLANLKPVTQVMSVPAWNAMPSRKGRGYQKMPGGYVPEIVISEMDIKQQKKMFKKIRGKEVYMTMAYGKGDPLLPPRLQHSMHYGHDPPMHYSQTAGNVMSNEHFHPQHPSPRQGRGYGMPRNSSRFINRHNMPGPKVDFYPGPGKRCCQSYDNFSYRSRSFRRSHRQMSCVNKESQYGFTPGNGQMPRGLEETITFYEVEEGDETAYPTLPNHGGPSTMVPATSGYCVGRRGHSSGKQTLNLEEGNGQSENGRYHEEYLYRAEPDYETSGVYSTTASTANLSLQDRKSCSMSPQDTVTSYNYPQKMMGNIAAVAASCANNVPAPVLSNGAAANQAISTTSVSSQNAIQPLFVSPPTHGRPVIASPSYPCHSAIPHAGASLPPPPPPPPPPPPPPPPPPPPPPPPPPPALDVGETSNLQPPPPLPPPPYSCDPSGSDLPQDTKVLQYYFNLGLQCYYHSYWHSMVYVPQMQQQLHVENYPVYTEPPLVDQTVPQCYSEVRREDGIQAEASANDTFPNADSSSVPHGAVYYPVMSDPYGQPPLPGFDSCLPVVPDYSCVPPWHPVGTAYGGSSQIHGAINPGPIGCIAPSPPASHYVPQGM
Method in brief: (§1)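 HEK293T lysate, 495 µg per sample in Tris/CHAPS/IGEPAL buffer with protease inhibitors, was treated in triplicate with fragment at 200 µM or vehicle for 3 h and then with Biotin-Ahx-Ub-VS at 0.5 µM final for 1 h. Labelled DUBs were NeutrAvidin-enriched, digested with LysC and trypsin, and run by diaPASEF LC-MS/MS. Spectronaut label-free quantities were global-median-normalised, and values are average log2 fragment/vehicle ratios by unpaired t-test on proteins with ≥2 unique peptides.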

ATXN3 = ATXN3 (UniProt P54252)
ATXN3, sequence (P54252 whole entry): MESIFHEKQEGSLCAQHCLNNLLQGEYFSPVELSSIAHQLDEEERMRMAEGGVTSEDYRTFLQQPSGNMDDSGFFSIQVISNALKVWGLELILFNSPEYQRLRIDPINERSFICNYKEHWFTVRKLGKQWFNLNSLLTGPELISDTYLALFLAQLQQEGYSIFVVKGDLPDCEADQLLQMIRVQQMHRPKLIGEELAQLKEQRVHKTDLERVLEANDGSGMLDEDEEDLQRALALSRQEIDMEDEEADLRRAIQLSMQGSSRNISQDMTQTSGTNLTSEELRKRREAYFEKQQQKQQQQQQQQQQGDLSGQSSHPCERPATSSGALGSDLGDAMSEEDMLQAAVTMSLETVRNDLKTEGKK
Method in brief: as §1

BAP1 = target: T2, BAP1 (UniProt Q92560)
T2 sequence (whole entry): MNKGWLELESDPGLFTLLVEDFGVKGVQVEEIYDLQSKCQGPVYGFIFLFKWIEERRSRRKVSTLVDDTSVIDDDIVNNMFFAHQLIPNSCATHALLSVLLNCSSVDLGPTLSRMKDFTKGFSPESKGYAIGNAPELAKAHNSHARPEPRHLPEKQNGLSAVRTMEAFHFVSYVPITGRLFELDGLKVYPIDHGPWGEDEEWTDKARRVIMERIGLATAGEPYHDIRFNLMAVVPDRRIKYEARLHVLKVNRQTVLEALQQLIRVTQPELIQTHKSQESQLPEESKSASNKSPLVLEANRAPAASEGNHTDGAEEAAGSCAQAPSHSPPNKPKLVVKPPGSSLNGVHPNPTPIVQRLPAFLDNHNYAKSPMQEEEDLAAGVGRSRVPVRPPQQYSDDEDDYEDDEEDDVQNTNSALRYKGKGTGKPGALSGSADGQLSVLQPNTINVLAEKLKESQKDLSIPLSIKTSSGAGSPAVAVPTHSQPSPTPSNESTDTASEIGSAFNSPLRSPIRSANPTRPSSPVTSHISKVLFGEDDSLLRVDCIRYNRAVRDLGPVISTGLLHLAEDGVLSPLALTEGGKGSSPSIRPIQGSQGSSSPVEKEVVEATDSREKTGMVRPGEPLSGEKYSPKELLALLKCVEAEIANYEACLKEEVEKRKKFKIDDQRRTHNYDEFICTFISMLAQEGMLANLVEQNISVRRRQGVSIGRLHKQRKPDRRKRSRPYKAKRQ
Method in brief: as §1

EIF3F = EIF3F (UniProt O00303)
EIF3F, sequence (O00303 whole entry): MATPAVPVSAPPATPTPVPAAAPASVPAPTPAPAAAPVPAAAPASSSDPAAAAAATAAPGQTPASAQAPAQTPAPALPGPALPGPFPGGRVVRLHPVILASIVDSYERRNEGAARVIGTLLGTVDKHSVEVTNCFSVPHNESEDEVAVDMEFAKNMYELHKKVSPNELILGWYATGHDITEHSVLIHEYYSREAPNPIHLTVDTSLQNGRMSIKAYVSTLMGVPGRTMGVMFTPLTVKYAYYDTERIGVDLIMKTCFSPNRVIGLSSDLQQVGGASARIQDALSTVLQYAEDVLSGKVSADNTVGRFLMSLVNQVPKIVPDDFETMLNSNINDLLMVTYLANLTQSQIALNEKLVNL
Method in brief: as §1

EIF3H = EIF3H (UniProt O15372)
EIF3H, sequence (O15372 whole entry): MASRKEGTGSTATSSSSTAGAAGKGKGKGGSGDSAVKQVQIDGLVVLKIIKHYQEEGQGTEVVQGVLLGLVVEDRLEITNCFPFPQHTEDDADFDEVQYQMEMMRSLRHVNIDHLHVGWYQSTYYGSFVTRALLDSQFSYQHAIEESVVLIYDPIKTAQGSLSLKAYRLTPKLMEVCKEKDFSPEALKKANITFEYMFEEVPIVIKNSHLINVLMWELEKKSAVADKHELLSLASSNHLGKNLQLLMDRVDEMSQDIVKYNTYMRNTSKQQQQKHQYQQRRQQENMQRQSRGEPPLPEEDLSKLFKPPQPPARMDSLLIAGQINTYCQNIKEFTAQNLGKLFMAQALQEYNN
Method in brief: as §1

FAM105A = target: T3, FAM105A (UniProt Q9NUU6)
T3 sequence (whole entry): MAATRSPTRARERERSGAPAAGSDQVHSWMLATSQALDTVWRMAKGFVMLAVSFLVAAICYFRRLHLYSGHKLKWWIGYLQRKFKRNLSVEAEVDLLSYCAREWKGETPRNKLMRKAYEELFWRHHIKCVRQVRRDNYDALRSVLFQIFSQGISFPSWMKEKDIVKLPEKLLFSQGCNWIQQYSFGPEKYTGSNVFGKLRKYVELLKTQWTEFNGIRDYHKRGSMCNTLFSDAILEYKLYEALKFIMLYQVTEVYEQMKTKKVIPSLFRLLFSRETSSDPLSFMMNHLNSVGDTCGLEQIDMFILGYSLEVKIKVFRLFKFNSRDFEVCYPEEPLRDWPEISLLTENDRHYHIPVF
Method in brief: as §1

OTUB1 = OTUB1 (UniProt Q96FW1)
OTUB1, sequence (Q96FW1 whole entry): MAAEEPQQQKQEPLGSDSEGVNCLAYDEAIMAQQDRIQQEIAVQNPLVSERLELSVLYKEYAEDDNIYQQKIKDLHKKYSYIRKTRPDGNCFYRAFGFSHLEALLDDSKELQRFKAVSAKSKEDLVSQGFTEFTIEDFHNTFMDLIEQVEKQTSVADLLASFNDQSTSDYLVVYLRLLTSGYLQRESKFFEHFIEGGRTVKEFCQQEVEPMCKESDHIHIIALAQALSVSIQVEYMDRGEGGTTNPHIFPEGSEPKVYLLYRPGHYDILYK
Method in brief: as §1

OTUD4 = target: T4, OTUD4 (UniProt Q01804)
T4 sequence (whole entry): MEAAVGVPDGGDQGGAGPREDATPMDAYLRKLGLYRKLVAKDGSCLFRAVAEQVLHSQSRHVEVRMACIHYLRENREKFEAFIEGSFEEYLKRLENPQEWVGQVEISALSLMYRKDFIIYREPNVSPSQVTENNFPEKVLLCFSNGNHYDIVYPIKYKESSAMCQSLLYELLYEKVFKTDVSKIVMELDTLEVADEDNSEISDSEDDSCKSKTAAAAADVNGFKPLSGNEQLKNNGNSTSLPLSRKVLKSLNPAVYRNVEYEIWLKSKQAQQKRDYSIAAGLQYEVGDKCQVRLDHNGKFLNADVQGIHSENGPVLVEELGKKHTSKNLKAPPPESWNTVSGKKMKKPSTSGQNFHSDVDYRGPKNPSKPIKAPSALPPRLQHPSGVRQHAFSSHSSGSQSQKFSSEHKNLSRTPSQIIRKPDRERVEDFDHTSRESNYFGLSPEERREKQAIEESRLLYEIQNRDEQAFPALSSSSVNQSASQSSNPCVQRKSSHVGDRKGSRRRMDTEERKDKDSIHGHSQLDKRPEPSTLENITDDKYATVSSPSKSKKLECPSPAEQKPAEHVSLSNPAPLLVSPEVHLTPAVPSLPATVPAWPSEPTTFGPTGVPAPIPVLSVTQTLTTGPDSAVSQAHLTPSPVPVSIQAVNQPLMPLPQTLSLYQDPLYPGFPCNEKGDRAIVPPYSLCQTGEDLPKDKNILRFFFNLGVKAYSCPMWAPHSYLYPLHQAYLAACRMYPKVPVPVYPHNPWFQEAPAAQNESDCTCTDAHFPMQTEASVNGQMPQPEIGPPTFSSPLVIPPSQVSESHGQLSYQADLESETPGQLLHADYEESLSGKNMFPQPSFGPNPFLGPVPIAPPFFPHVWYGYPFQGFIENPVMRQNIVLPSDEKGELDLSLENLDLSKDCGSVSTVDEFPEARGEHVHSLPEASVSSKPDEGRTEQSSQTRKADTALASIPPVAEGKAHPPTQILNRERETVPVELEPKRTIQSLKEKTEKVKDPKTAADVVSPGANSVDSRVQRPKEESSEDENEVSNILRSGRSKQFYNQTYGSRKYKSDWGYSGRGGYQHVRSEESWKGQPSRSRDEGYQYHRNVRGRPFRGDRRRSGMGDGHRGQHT
Method in brief: as §1

OTUD5 = target: T5, OTUD5 (UniProt Q96G74)
T5 sequence (whole entry): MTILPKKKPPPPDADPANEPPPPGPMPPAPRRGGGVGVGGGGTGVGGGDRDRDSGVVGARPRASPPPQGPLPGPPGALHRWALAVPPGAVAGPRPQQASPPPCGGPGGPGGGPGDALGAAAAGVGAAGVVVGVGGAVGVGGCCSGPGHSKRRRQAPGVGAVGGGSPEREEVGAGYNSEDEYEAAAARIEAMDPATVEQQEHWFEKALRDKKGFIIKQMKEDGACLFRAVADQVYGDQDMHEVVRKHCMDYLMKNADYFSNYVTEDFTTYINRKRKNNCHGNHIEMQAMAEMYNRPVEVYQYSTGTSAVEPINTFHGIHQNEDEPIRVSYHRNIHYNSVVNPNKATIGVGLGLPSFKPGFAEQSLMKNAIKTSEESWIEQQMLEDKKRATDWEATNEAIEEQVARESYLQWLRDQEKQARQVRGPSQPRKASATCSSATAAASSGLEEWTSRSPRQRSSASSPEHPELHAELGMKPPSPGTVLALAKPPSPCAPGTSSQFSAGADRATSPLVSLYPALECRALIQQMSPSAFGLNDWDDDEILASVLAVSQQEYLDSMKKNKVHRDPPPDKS
Method in brief: as §1

With `O=C(CCl)N1CCc2[nH]c3ccccc3c2C1` the “log2 ratio of Biotin-Ahx-Ub-VS probe labelling” value (“log2 ratio” below) (ALG13) was -0.37, the “log2 ratio” value (ATXN3) was -0.343 and the “log2 ratio” value (BAP1) was -0.875. For the same compound, the “log2 ratio” value (EIF3F) was -0.00281, the “log2 ratio” value (EIF3H) was 0.231 and the “log2 ratio” value (FAM105A) was 0.0311. The “log2 ratio” value (OTUB1) was -0.167, the “log2 ratio” value (OTUD4) was -0.657 and the “log2 ratio” value (OTUD5) was -1.55 (active).
